Laboratory results as given in PubChem BioAssay (NCATS).
Records with an inconclusive call do not appear. Unmarked numbers belong to inactive results. Activity calls are given as the source filed them. The call rests on the fitted dose curve; in most records, active means well fitted inhibition curve with a large enough effect; inconclusive means small, poorly fitted or top-dose-only effect; inactive means flat fitted curve, though single readings scatter.

tested on: TAB165; assay: qHTS profiling for inhibitors of Plasmodium falciparum proliferation (AID 504749); further: nearly all actives have a fitted effect of over 60% in size;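 on activity, negative = inhibition: 0% = DMSO vehicle and full inhibition = artemisinin control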; conditions: P. falciparum in erythrocytes, SYBR Green DNA, 72 h; series mostly up to 28.7 µM; activity, negative = inhibition: at the top concentration
Summary of the method: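 P. falciparum-infected erythrocytes (0.3% parasitemia, 2.5% hematocrit) incubated with compound 72 h at 37 C, 5% CO2. Parasite DNA detected by SYBR Green after lysis, overnight at room temperature; normalised to 0.29 uM artemisinin and DMSO.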
Potency means the concentration at half of the fitted maximal effect.

| Compound | activity, negative = inhibition | Potency |
| --- | --- | --- |
| CCN(CC)CCOC(=O)C1(c2ccccc2)CCCC1 | -74.7% | – |
| CCC(CC)(CC(=O)Nc1cccc(/C=C/c2nc(C3CCC3)cs2)c1)C(=O)O | -23.1% | – |
| C#C[C@]1(OC(C)=O)CC[C@H]2[C@@H]3CCC4=C/C(=N/O)CC[C@@H]4[C@H]3CC[C@@]21CC | -6.58% | – |
| Cc1ncc(CO)c(C=O)c1O | 5.17% | – |
| O=C(O)CCc1nc2ccccc2[nH]1 | – | 7.94 µM (active) |
| CCNC(=O)NCc1cccc(Cl)c1 | 10.1% | – |
| CCOc1ccccc1OCCN[C@H](C)Cc1ccc(OC)c(S(N)(=O)=O)c1 | -8.52% | – |
| Oc1ccc(Cl)cc1Cc1cc(Cl)ccc1O | – | 11.2 µM (active) |
| CCOC(=O)Nc1ccc2c(c1)N(C(=O)CCN1CCOCC1)c1ccccc1S2 | -2.01% [at 12.8 µM] | – |
| CC[N+](C)(CC)CCOC(=O)C(O)(c1ccccc1)C1CCCCC1 (stereo unspecified) | -29.4% | – |
| CC(C)=CCOc1ccc(/C=C/C(=O)c2ccc(OCC=C(C)C)cc2OCC(=O)O)cc1 | -11% | – |
| O=C(CN1CCN(Cc2ccc3c(c2)OCO3)CC1)N1c2ccccc2Sc2ccccc21 | – | 10 µM (active) |
| CCC(C(=O)OCCOCCN(CC)CC)c1ccccc1 (stereo unspecified) | -21.9% | – |
| O=C(NC1CCN(CCc2c[nH]c3ccccc23)CC1)c1ccccc1 | -24.6% | – |
| NC(=O)C1(N2CCCCC2)CCN(CCCC(=O)c2ccc(F)cc2)CC1 | -26.6% | – |
| O=S(c1cc(Cl)cc(Cl)c1O)c1cc(Cl)cc(Cl)c1O | – | 0.355 µM (active) |
| Cc1ccc2c(Br)cc(Br)c(O)c2n1 | – | 6.31 µM (active) |
| Cc1cccc(C)c1NC(=O)CN1CCCCCC1 | -4.06% | – |
| CC(=O)NCCCCCC(=O)O | 14.2% | – |
| CCc1ccc(C(=O)C(C)CN2CCCCC2)cc1 (stereo unspecified) | -5.39% | – |
| COc1ccc2c(c1)c1c3n2CCN(C)C3=NCC1 | -0.249% | – |
